Inconclusive results are not listed. Active and inactive are the calls of the source. Calls come from the whole dose curve; as a rule, active = well fitted inhibition curve with a large enough effect; inconclusive = small, poorly fitted or top-dose-only effect; inactive = flat fitted curve, though single readings scatter.
Biological target: Dual specificity protein kinase CLK4 (Homo sapiens) (UniProt Q9HAZ1)
Assay: Confirmation Assay for Inhibitors of Clk4 (Kinase-Glo Assay): KU probe
Settings: recombinant Clk4, Kinase-Glo ATP luminescence
Description: NIH Molecular Libraries Probe Production Centers Network [MLPCN] NIH Chemical Genomics Center [NCGC] MLPCN Grant: 1R03MH084827-01 Assay Submitter (PI): Tom Misteli NCGC Assay Overview: Clk4 (Invitrogen, cat# PV3839) was assayed using ATP and the RS repeat peptide (AnaSpec cat # 61722) as substrates. Following the Clk4 reaction, the remaining ATP levels were detected using Promega Kinase-Glo technology wherein the remaining ATP from the kinase reaction is detected using Ultra-Glo luciferase and D-luciferin which generates a bioluminescence signal from the ATP.
NCGC Assay Protocol Summary: Two uL/well of substrate-buffer solution (100 uM RS peptide, 1 uM ATP, 25 mM Tris pH7.5, 10 mM MgCl2, 0.5 mM EGTA, 2.5 mM DTT, 0.01% Triton X-100 final concentration) was dispensed into 1536-well, assay plates (Greiner, solid white medium-binding plates) with Aurora Discovery BioRAPTR Flying Reagent Dispenser (FRD; Beckton-Dickenson). Using a Kalypsys pin tool equipped with a 1536-pin tool, 23 nL of compound solution was transferred to the assay plate. […] Luminescence was detected with the ViewLux plate reader (Perkin Elmer, Waltham, MA) after 5 min incubation using a 5 second exposure time and 2x binning.

Chain of Dual specificity protein kinase CLK4 (Homo sapiens) (Q9HAZ1 whole entry, looked up): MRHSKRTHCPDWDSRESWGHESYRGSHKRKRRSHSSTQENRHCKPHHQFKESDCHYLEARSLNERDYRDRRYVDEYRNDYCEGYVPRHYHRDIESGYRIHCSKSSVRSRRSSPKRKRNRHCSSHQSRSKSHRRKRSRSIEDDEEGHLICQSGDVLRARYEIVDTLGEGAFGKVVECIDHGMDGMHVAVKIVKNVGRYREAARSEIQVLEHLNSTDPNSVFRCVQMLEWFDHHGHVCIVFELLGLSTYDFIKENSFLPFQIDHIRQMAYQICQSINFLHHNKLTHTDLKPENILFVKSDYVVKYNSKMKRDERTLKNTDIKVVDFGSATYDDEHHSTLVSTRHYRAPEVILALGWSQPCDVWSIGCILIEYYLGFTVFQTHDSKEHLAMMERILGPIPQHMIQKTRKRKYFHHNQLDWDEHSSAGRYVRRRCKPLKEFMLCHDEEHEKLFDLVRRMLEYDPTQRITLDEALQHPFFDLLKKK

SMILES	Potency
Clc1ccc(CNc2ccnc(-c3ccc4c(c3)OCO4)n2)cn1	29.2 µM (active)
Cc1cc(CNc2ccnc(-c3ccc4c(c3)OCO4)n2)cnc1F	9.23 µM (active)
